From PubChem BioAssay (NCI)
This is part of a sample that, as a whole, favours compounds with a hit. Of some 79,000 tested, about 15% had one in any assay. Calls of active or inactive are those of the source. Cut-off read from the data, not from the text of the source: active = growth inhibition above about 70%; inactive = the rest.

Key:
[1] = NCI Yeast Anticancer Drug Screen. Data for the rad50 strain (AID 155);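 note: 0% = growth of vehicle-only cultures of the same strain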; conditions: S. cerevisiae rad50 strain growth inhibition, hits give high values
In short: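 Readout: growth inhibition relative to vehicle-treated cultures. Compound exposure was carried out in a genetically defined yeast strain deficient in DNA damage repair.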

[2] = NCI Yeast Anticancer Drug Screen. Data for the mec2-1 strain (AID 157); conditions: S. cerevisiae mec2-1 strain, hits give high values
In short: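 Mutant yeast (mec2-1) grown with compound; growth inhibition relative to vehicle control reported.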

[3] = NCI Yeast Anticancer Drug Screen. Data for the sgs1 mgt1 strain (AID 161);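 note: 0% = growth of cultures given vehicle only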; conditions: S. cerevisiae sgs1 mgt1 strain, hits give high values
In short: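 Percent growth inhibition was derived by comparing compound-exposed mutant yeast with vehicle-exposed cultures. The strain carries alterations in DNA damage repair.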

[4] = NCI Yeast Anticancer Drug Screen. Data for the cln2 rad14 strain (AID 165);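 note: 0% = growth equal to vehicle treated cultures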; conditions: S. cerevisiae cln2 rad14 strain, hits give high values
In short: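 Readout is yeast growth inhibition versus vehicle-treated controls, using a strain with cln2 and rad14 alterations exposed to compound.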

[5] = NCI Yeast Anticancer Drug Screen. Data for the bub3 strain (AID 167); conditions: S. cerevisiae bub3 mutant strain, hits give high values
In short: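 Readout: yeast growth inhibition, expressed relative to vehicle-only wells. The test organism is a mutant strain from a panel with lesions in DNA repair or checkpoint genes.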

[6] = NCI Yeast Anticancer Drug Screen. Data for the mlh1 rad18 strain (AID 175); conditions: S. cerevisiae mlh1 rad18 strain growth inhibition, hits give high values
In short: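 Genetically defined yeast (DNA repair-deficient) exposed to compounds; growth inhibition determined relative to vehicle.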

[7] = at 5.0 µM (retest, dose inferred, filed as 0.5)
[8] = at 50.0 µM (retest, dose inferred, filed as 5.0)

Measured: growth inhibition

CCN(CC)c1cc(Nc2c3ccc(Cl)cc3nc3cc(Cl)ccc23)ccc1O
inactive: [1]; [7] 1% | [1]; [8] 4% | [1]; at 50.0 µM 34.5% | [2]; [7] -39% | [2]; [8] -3% | [2]; at 50.0 µM -11.2% | [3]; [7] -3% | [3]; [8] -4% | [3]; at 50.0 µM -4.35% | [4]; [7] -6% | [4]; [8] -3% | [5]; [7] -5% | [5]; [8] -10% | [5]; at 50.0 µM 0.75% | [6]; [7] 0% | [6]; [8] -2% | [6]; at 50.0 µM -0.95%
active: [4]; at 50.0 µM 71.7%

COc1ccc(C(c2cc3c(cc2O)OCO3)N2CCOCC2)c(OC)c1OC (stereo unspecified)
inactive: [1]; [7] 4% | [2]; [7] 4% | [3]; [7] 0% | [3]; at 50.0 µM 62.9% | [4]; [7] -6% | [4]; [8] 63% | [4]; at 50.0 µM 24.4% | [5]; [7] 0% | [6]; [7] 2% | [6]; [8] 63%
active: [1]; [8] 96% | [1]; at 50.0 µM 95.5% | [2]; [8] 97% | [2]; at 50.0 µM 99.6% | [3]; [8] 74% | [5]; [8] 87% | [5]; at 50.0 µM 98.7% | [6]; at 50.0 µM 83%

Sc1ccccc1C1N(Cc2ccc(Cl)cc2)CCCN1Cc1ccc(Cl)cc1
inactive: [1]; [8] 42% | [2]; [8] 69% | [2]; at 50.0 µM 55.6% | [4]; [8] 39% | [4]; at 50.0 µM 64% | [5]; [8] 63%
active: [1]; [7] 98% | [1]; at 50.0 µM 79.2% | [2]; [7] 100% | [3]; [7] 99% | [3]; [8] 84% | [3]; at 50.0 µM 86.8% | [4]; [7] 99% | [5]; [7] 99% | [5]; at 50.0 µM 81.8% | [6]; [7] 99% | [6]; [8] 73% | [6]; at 50.0 µM 79.6%

CC(C)(C)C1CCC(SCCO)CC1 (stereo unspecified)
inactive: [1]; [7] -22% | [2]; [7] -2% | [3]; [7] -3% | [4]; [7] -9% | [5]; [7] -8% | [6]; [7] 14%
active: [1]; [8] 98% | [1]; at 50.0 µM 97.5% | [2]; [8] 95% | [2]; at 50.0 µM 91.9% | [3]; [8] 98% | [3]; at 50.0 µM 97.7% | [4]; [8] 97% | [4]; at 50.0 µM 90% | [5]; [8] 98% | [5]; at 50.0 µM 95% | [6]; [8] 99% | [6]; at 50.0 µM 95.4%

O=S(=O)(Nc1ccccn1)c1ccc(NCc2c3ccccc3nc3cc(Cl)ccc23)cc1
active: [5]; [8] 76% | [6]; at 50.0 µM 71.8%
inactive: [1]; [7] 0% | [1]; [8] 65% | [1]; at 50.0 µM 65.9% | [2]; [7] 4% | [2]; [8] 37% | [2]; at 50.0 µM 55.2% | [3]; [7] -2% | [3]; [8] 66% | [3]; at 50.0 µM 54.5% | [4]; [7] 6% | [4]; [8] 36% | [4]; at 50.0 µM 31.9% | [5]; [7] 8% | [5]; at 50.0 µM 34.8% | [6]; [7] 3% | [6]; [8] 52%

CC(C)(C)NC(=S)N/N=C/c1cc(Cl)cc(Cl)c1O
active: [1]; [8] 72% | [1]; at 50.0 µM 77.1% | [2]; [8] 84% | [2]; at 50.0 µM 90% | [3]; [7] 97% | [3]; [8] 99% | [3]; at 50.0 µM 90.4% | [4]; [7] 88% | [4]; [8] 93% | [4]; at 50.0 µM 82.7% | [5]; [7] 97% | [5]; [8] 98% | [5]; at 50.0 µM 84.7% | [6]; [7] 74% | [6]; [8] 87% | [6]; at 50.0 µM 80.7%
inactive: [1]; [7] 65% | [2]; [7] 64%

CC(=O)OC(C)C1C2=C(C(=O)CC1(C)O)C(=O)c1c(ccc(-c3ccc4c(c3O)C(=O)C3=C(C4=O)C(C(C)OC(C)=O)C(C)(O)CC3=O)c1O)C2=O (stereo unspecified)
inactive: [1]; [7] 21% | [2]; [7] 10% | [3]; [7] 44% | [4]; [7] 12% | [4]; [8] 67% | [5]; [7] 13% | [6]; [7] 28%
active: [1]; [8] 94% | [1]; at 50.0 µM 72.8% | [2]; [8] 95% | [2]; at 50.0 µM 79.6% | [3]; [8] 86% | [3]; at 50.0 µM 76.5% | [4]; at 50.0 µM 70.8% | [5]; [8] 85% | [5]; at 50.0 µM 70.7% | [6]; [8] 94% | [6]; at 50.0 µM 76.7%

CC1=CC(O)(c2ccc(-c3ccccc3Cl)cc2)OC1=O (stereo unspecified)
inactive: [1]; [7] -8% | [2]; [7] 0% | [3]; [7] -1% | [4]; [7] -19% | [5]; [7] -11% | [6]; [7] -9%
active: [1]; [8] 90% | [1]; at 50.0 µM 90.2% | [2]; [8] 96% | [2]; at 50.0 µM 94.8% | [3]; [8] 88% | [3]; at 50.0 µM 92.1% | [4]; [8] 87% | [4]; at 50.0 µM 90.9% | [5]; [8] 95% | [5]; at 50.0 µM 89.3% | [6]; [8] 94% | [6]; at 50.0 µM 96.3%

OC(CCN1CCOCC1)C1c2ccccc2Cc2ccccc21 (stereo unspecified)
inactive: [1]; [7] 6% | [2]; [7] 6% | [2]; [8] 29% | [2]; at 50.0 µM -1% | [3]; [7] 1% | [3]; at 50.0 µM 60% | [4]; [7] 1% | [4]; [8] 30% | [4]; at 50.0 µM -28.3% | [5]; [7] 0% | [5]; at 50.0 µM 46.6% | [6]; [7] 9% | [6]; at 50.0 µM 23.4%
active: [1]; [8] 74% | [1]; at 50.0 µM 77.2% | [3]; [8] 91% | [5]; [8] 76% | [6]; [8] 81%

ClC1=C(Cl)C(Cl)=C(Cl)C1
inactive: [1]; [7] 6% | [2]; [7] 7% | [2]; at 50.0 µM 51.4% | [3]; [7] 10% | [3]; at 50.0 µM 48.5% | [4]; [7] 5% | [4]; at 50.0 µM 3.55% | [5]; [7] 4% | [6]; [7] 0%
active: [1]; [8] 93% | [1]; at 50.0 µM 88.2% | [2]; [8] 97% | [3]; [8] 93% | [4]; [8] 85% | [5]; [8] 96% | [5]; at 50.0 µM 79.9% | [6]; [8] 96% | [6]; at 50.0 µM 91.5%

Nc1ccc2c(c1)[nH]c(=O)c1cc(Cl)c(Cl)cc12
inactive: [2]; [7] 27% | [2]; [8] 60% | [2]; at 50.0 µM 40.4% | [3]; [7] 49% | [4]; [7] 63% | [4]; at 50.0 µM 13.1% | [5]; [7] -1% | [5]; at 50.0 µM 9.65% | [6]; [7] 53%
active: [1]; [7] 87% | [1]; [8] 94% | [1]; at 50.0 µM 96.3% | [3]; [8] 70% | [3]; at 50.0 µM 78.2% | [4]; [8] 77% | [5]; [8] 84% | [6]; [8] 85% | [6]; at 50.0 µM 92.9%

Clc1ccc2nc(CCSCCc3nc4ccc(Cl)cc4[nH]3)[nH]c2c1
active: [1]; [8] 97% | [1]; at 50.0 µM 87.8% | [2]; [8] 98% | [2]; at 50.0 µM 98.7% | [3]; [8] 97% | [3]; at 50.0 µM 82% | [4]; [8] 99% | [5]; [8] 98% | [5]; at 50.0 µM 94.8% | [6]; [8] 98% | [6]; at 50.0 µM 97.9%
inactive: [1]; [7] 5% | [2]; [7] 7% | [3]; [7] 7% | [4]; [7] -15% | [4]; at 50.0 µM 59.9% | [5]; [7] -10% | [6]; [7] 0%
